The values below come from ChEMBL document CHEMBL3988442, “University of Dundee, Small-Polar-MMV Screening Library” (2021).

Molecules are shown by their SMILES.

The target in the test is AMP-activated protein kinase, AMPK (Homo sapiens) (UniProt P54646+O43741+P54619+Q9UGJ0+Q9Y478+Q13131+Q9UGI9). In words: AMP-dependent Kinase enzyme assay. An in vitro enzyme assay that detects ADP turnover that is directly proportional to AMPK activity. This uses naive AMPK that is activated during the assay with MK-8722. The format is functional. Also noted: scale not given: direction of the effect not stated beside the values. As to conditions: 30 µM.
For the compound `CNS(=O)(=O)c1ccc(CN2CCN3CCNC(=O)C3C2)cc1` (stereo not given), the Percent Effect was -3.21%.
For `Cn1cc(CC(=O)N2CCCC(c3cc(C(F)(F)F)[nH]n3)C2)cn1` (stereo not given), the Percent Effect was -6.59%.
`CC(C)(C)c1nc(CC(=O)Nc2cnccc2O)cs1`: the Percent Effect is -0.224%.
`CN(CCCO)C(=O)c1cc(COc2ccc3c(c2)CCCC3)on1`: the Percent Effect is -1.01%.
With `CC(C)N(Cc1ccccn1)C(=O)CCC(=O)c1ccccc1`, the Percent Effect was -4.49%.
On to `CCNC(=O)c1ccc(NC2CCOC3(CCCC3)C2)nn1` (stereo not given), for which the Percent Effect was 2.07%.
On to `Cc1cc(C(F)F)nn1CC(=O)NCc1nccn1C`, for which the Percent Effect was found to be 5.16%.
As to `CCn1ccnc1CNCc1ccc(C)cc1OC(C)(C)C`, the Percent Effect worked out at 25.5%.
For `Cc1nc(-c2ccnn2C)cc(C2CCCN(S(C)(=O)=O)C2)n1` (stereo not given) the value was 13.9%.
As for `CS(=O)(=O)c1ccc(-c2cc(C3CC3)c(C#N)c(N)n2)cc1`, the figure is 12.5%; as for `CC(=O)c1cnc(NCCN2CCCC2)nc1C`, -8.98%; as for `OCCN1CCCC(c2cccc(-c3ccccc3F)n2)C1` (stereo not given), 20.3%.
On to `O=S(=O)(NCCCn1cncn1)c1ccc2c(c1)CCCC2`, for which the Percent Effect came to 6.33%.
As for `CCn1c(C2CCN(C(=O)c3ccc4cc[nH]c4c3)CC2)n[nH]c1=O`, the figure is -10.8%.
For `COC(=O)N1CCCCC1C(=O)N1CCC(c2ccncc2)CC1` (stereo not given), the Percent Effect worked out at 1.07%.
With `Cc1noc(C(C)C)c1C(=O)N1CCC(n2cccn2)CC1`, the Percent Effect is 4.03%.
As for `c1ccc(C2Cn3ccnc3CN2Cc2ncc[nH]2)cc1` (stereo not given), the figure is 11.3%; as for `COc1ccc(N2CCN(Cc3noc(CC(C)C)n3)C(C)C2=O)cc1` (stereo not given), 0.845%; as for `O=C(NCCn1ccnc1)C1COCC(=O)N1Cc1ccccc1` (stereo not given), 5.07%.
For the compound `Cc1ncsc1CCN(C)C(=O)CCc1nc2cccnc2n1C`, the Percent Effect was -7.17%.
